Assay [1] has as its target ATP-dependent 6-phosphofructokinase (Trypanosoma brucei brucei) (UniProt O15648). As to the kind of experiment: qHTS Assay to Find Inhibitors of T. brucei phosphofructokinase: hit validation (AID 492961). Also: series mostly up to about 51 µM; % is scaled to controls: 0 for no effect and ±100 for the full control effect. The procedure, abridged: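 Luminescence from ADP-Glo reports ADP generated as T. brucei PFK (1.25 nM) phosphorylates 0.5 mM fructose-6-phosphate using 0.1 mM ATP. Reactions ran 45 min at room temperature, pH 8.0.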
(In general: Quantitative high-throughput screening tests each substance at several concentrations.)

Assay [2] concerns the target Ubiquitin carboxyl-terminal hydrolase 1 (Homo sapiens) (UniProt O94782). As to the kind of experiment: Inhibitors of USP1/UAF1: Pilot qHTS (AID 504865).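 Also: rhodamine fluorescence freed from ubiquitin-rhodamine substrate followed over time; top concentration of the series differs between compounds; % is scaled to controls: 0 for no effect and ±100 for the full control effect; nearly all actives have a fitted effect of over 35% in size.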 Summed up:
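Deubiquitinase activity followed as kinetic rhodamine fluorescence release from 150 nM Ub-Rho. 1 nM USP1/UAF1 with compound, after 15 min room-temperature preincubation, in HEPES pH 7.8 buffer containing TCEP, EDTA, BSA and Tween-20.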

The nature of assay [3]: Validation screen for small molecules that induce genotoxicity in human embryonic kidney (HEK293T) cells expressing luciferase-tagged ELG1 (AID 493106). Also: 0% is about no effect. The procedure, abridged:
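Luminescence from an ELG1-luciferase fusion serves as the read-out, rising when genetic stress elevates ELG1 protein. HEK293T reporter cells (2,000 per well) received 23 nL compound, incubated 16 hr at 37 °C, then ONE-Glo for 30 min at room temperature.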

The target of assay [4] is ATPase family AAA domain-containing protein 5 (Homo sapiens) (UniProt Q96QE3). The assay can be described thus: Validation screen for small molecules that inhibit ELG1-dependent DNA repair in human embryonic kidney (HEK293T) cells expressing luciferase-tagged ELG1 (AID 493107).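 Also: cells co-treated with the DNA-damaging agent 5-fluorouridine alongside compound; series mostly up to about 46 µM; % is scaled to controls: 0 for no effect and ±100 for the full control effect; inhibitors lower the ELG1-luciferase luminescence signal; nearly all actives have a fitted effect of over 70% in size.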 Summed up: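 Luminescence from ONE-Glo, developed 30 min at room temperature, served as read-out of ELG1-luciferase levels. Beforehand, reporter HEK293T cells received 5-fluorouridine plus test compound for 16 hr at 37 °C.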

Assay [5] in a line: Nrf2 qHTS screen for inhibitors: Validation (AID 493153; active = well fitted inhibition curve with a large enough effect in the main read-out, with a control signal flat, not every such curve was filed as active). To be noted: viability change: measured here: cytotoxicity max response. Summed up:
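Luminescence from an ARE-firefly luciferase reporter in A549 cells gives Nrf2 inhibition; an earlier CellTiter-Fluor fluorescent read flags cytotoxicity. Cells in 5% FBS OPTI-MEM received compound dilution series for 18-24 h at 37°C.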

The nature of assay [6]: qHTS for Inhibitors of Cell Surface uPA Generation: Validation Assay (AID 493164). Also: 0% is about no effect. Summed up:
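RAW 264.7 cells (4000/well) were plated overnight, then exposed for 18 h at 37 C, 5% CO2 to compounds in a 7-point 1:5 titration (2.45 nM–38.3 uM final). Intracellular ATP was read by ATP-Lite luminescence.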

For assay [7], the target named is Peptidyl-prolyl cis-trans isomerase NIMA-interacting 1 (Homo sapiens) (UniProt Q13526). The assay can be described thus: qHTS Validation Assay to Find Inhibitors of Pin1 (AID 504536; active = well fitted inhibition curve with a large enough effect in the polarisation, with a control signal flat, not every such curve was filed as active; the % refers to the polarisation;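 also: 0% = full Pin1 enzyme wells and -100% = no-enzyme wells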). Summed up: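 Fluorescence polarization competition: compounds (titration) displace HiFluor-488-labeled Pin1-1b peptide from Pin1 (0.3 uM final) in pH 7.5 HEPES buffer with DTT, 10 min at room temperature; %Activity normalized to no-enzyme wells, curves fitted.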

Assay [8] has as its target phosphoglycerate mutase (Leishmania major) (UniProt Q4Q090). The assay can be described thus: qHTS Validation Assay to Find Inhibitors of Phosphoglycerate Mutase (AID 504548).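 Also: end-point luminescence from Kinase-GloPlus after the PGAM reaction; series mostly up to about 58 µM; % is scaled to controls: 0 for no effect and ±100 for the full control effect.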 Summed up:
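Inhibition of L. major PGAM was assessed by Kinase-GloPlus luminescence following a 45-minute room-temperature reaction with enzyme at 1.25nM final.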

A short description of assay [9]: qHTS for Inhibitors of ATXN expression: Validation of Cytotoxic Assay (AID 588349). Also: % is scaled to controls: 0 for no effect and ±100 for the full control effect. The procedure, abridged:
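Read-out: ATP-based luminescence (CellTiter Glo) reflecting viability of HEK293 cells after 72 hr incubation at 37 degrees C with a concentration series of each compound.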

A short description of assay [10]: qHTS for Inhibitors of ATXN expression: Validation (AID 588378). Also: series mostly up to about 57 µM; % is scaled to controls: 0 for no effect and ±100 for the full control effect; nearly all actives have a fitted effect of over 75% in size. Summed up: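 Luciferase luminescence (Bright-Glo) from an ATXN2-FFLuc HEK293 line after 24 h compound exposure at 37 °C, preceded by a CellTiter-Fluor fluorescence viability read. Serial dilutions of a reference ATXN2 inhibitor and a luciferase inhibitor served as controls.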
The target in assay [11] is Thyrotropin-releasing hormone receptor (Homo sapiens) (UniProt P34981). As to the kind of experiment: qHTS for Small Molecule Agonists and Allosteric Enhancers of Human TRH Receptor: Validation Screen for Agonists (AID 493127;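 active = calcium activation more than 3 SD above the typical response in the agonist read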;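 also: intracellular calcium rise by fluo-8 fluorescence before TRH EC20 addition; 0% is about no effect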). Conditions: TRH receptor agonist cell assay; at 2 µM; stronger effect = higher value. Summed up:
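Cells 2000/well, 10% FCS, 18 h 33.5C/5% CO2 → fluo-8 Ca dye, RT 30 min–1.5 h → FDSS baseline 10 × 1 s → compound added → 230 cycles (1 s/cycle) agonist mode. TRH controls.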

Assay [12] concerns the target Galactokinase (Homo sapiens) (UniProt P51570). As to the kind of experiment: qHTS Validation Assay for Inhibitors of Human Galactokinase (GALK) (AID 493189). Also: 0% is about no effect. The procedure, abridged: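 Inhibition was measured as remaining ATP, detected by luciferase luminescence after a 1 h room-temperature reaction. Final conditions: 5 nM GALK, 100 uM galactose, 35 uM ATP, pH 8.0 HEPES buffer.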

Assay [13] is described as follows: Validation screen for small molecules that induce DNA re-replication in SW480 colon adenocarcinoma cells (AID 504364). Also: 0% is about no effect. Summed up: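 250 cells/well; compound pinned in; 48 hr, 37 C, 5% CO2; Hoechst added, 40 min; nuclear fluorescence imaged, 405 ex / 500-530 em; re-replication scored as increase in high-intensity nuclei.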
Assay [14] deals with DNA dC->dU-editing enzyme APOBEC-3G (Homo sapiens) (UniProt Q9HC16). As to the kind of experiment: qHTS for inhibitors of Vif-A3G interactions: Validation (AID 588379). Also: 0% is about no effect. Summed up: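 HeLa cells stably expressing Vif and A3G-eYFP, 700 cells/well, incubated overnight at 37 deg C, then exposed to compound overnight at 37 deg C. Inhibition of Vif-mediated degradation read as increased yellow fluorescence (Ex 488/Em 500-530) by laser-scanning cytometry.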

For assay [15], the target named is Estrogen receptor (Homo sapiens) (UniProt P03372). The assay can be described thus: qHTS assay for small molecule agonists of estrogen receptor alpha signaling (AID 588514; calls by dose curve;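 also: 0% = vehicle only and 100% = reference agonist; nearly all actives have a fitted effect of over 70% in size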). The procedure, abridged:
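Cells were plated at 5000/well, incubated 4 hrs at 37 C, dosed with compound titration series, incubated 18 hrs at 37 C, loaded with CCF4 dye for 2 hrs at RT, then fluorescence was read.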

Assay [16] concerns the target Bile acid receptor (Homo sapiens) (UniProt Q96RI1). The assay can be described thus: qHTS assay for small molecule antagonists of farnesoid X receptor signaling (AID 588526; calls by dose curve; also: % is scaled to controls: 0 for no effect and ±100 for the full control effect). The procedure, abridged:
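Antagonist mode: titrated compounds tested against chenodeoxycholic acid stimulation (normalized to 50 uM CDCA and DMSO) in GeneBLAzer HEK293T cells for 16 h. Beta-lactamase read by CCF4 fluorescence; IC50 from Hill fits.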

Assay [17] deals with Glucocorticoid receptor (Homo sapiens) (UniProt P04150). As to the kind of experiment: qHTS assay for small molecule agonists of glucocorticoid receptor signaling (AID 588532; active = well fitted curve in the direction sought with a large enough effect in the signal ratio, with a control signal flat; the % refers to the signal ratio;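 also: 100% = dexamethasone at 0.1 µM and 0% = DMSO only wells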). Conditions: HeLa MMTV-bla, beta-lactamase ratio, agonist, 18 h; stronger effect = higher value; percent of dexamethasone control, DMSO zero. Summed up:
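Cells were plated and rested 3-5 h at 37 C, compounds were added in titration and incubated 18 h, then CCF4 substrate was loaded for 2 h at RT before reading blue/green fluorescence. EC50 came from Hill-equation fitting.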

Assay [18] addresses Estrogen receptor (Homo sapiens) (UniProt P03372). As to the kind of experiment: qHTS assay for small molecule antagonists of estrogen receptor alpha signaling (AID 588513; active = well fitted curve in the direction sought with a large enough effect in the signal ratio, with a control signal flat, not every such curve was filed as active; the % refers to the signal ratio; also: % is scaled to controls: 0 for no effect and ±100 for the full control effect). Summed up: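 Antagonist mode: inhibition of 0.5 nM 17-beta-estradiol-driven beta-lactamase reporter in HEK 293 ER-alpha-UAS-bla cells, 18 h at 37C, CCF4 readout after 2 h at RT. Normalised to estradiol and DMSO; titration fitted to Hill.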

This note sets out measurements from PubChem BioAssay (NCATS).

Records with an inconclusive call do not appear. Active and inactive are the calls of the source. Unless noted, calls follow the shape of the dose curve; as a rule, active = well fitted curve in the direction sought with a large enough effect; inconclusive = small, poorly fitted or top-dose-only effect, or another doubt; inactive = no such curve, though single readings can be large; an effect the other way counts as inactive or inconclusive.

Galactokinase (Homo sapiens), sequence (P51570 whole entry, looked up): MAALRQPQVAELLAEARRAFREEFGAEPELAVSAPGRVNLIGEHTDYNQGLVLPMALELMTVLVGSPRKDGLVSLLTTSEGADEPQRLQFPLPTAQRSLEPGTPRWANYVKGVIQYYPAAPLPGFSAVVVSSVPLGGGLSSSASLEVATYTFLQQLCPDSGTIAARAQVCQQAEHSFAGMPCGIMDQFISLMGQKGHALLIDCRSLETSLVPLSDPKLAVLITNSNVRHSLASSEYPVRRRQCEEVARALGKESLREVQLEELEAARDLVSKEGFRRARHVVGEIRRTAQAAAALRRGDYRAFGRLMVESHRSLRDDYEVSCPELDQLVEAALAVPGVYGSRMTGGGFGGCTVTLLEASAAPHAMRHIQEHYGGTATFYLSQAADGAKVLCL
ATPase family AAA domain-containing protein 5 (Homo sapiens), sequence (Q96QE3 whole entry, looked up, the tested form may be a part): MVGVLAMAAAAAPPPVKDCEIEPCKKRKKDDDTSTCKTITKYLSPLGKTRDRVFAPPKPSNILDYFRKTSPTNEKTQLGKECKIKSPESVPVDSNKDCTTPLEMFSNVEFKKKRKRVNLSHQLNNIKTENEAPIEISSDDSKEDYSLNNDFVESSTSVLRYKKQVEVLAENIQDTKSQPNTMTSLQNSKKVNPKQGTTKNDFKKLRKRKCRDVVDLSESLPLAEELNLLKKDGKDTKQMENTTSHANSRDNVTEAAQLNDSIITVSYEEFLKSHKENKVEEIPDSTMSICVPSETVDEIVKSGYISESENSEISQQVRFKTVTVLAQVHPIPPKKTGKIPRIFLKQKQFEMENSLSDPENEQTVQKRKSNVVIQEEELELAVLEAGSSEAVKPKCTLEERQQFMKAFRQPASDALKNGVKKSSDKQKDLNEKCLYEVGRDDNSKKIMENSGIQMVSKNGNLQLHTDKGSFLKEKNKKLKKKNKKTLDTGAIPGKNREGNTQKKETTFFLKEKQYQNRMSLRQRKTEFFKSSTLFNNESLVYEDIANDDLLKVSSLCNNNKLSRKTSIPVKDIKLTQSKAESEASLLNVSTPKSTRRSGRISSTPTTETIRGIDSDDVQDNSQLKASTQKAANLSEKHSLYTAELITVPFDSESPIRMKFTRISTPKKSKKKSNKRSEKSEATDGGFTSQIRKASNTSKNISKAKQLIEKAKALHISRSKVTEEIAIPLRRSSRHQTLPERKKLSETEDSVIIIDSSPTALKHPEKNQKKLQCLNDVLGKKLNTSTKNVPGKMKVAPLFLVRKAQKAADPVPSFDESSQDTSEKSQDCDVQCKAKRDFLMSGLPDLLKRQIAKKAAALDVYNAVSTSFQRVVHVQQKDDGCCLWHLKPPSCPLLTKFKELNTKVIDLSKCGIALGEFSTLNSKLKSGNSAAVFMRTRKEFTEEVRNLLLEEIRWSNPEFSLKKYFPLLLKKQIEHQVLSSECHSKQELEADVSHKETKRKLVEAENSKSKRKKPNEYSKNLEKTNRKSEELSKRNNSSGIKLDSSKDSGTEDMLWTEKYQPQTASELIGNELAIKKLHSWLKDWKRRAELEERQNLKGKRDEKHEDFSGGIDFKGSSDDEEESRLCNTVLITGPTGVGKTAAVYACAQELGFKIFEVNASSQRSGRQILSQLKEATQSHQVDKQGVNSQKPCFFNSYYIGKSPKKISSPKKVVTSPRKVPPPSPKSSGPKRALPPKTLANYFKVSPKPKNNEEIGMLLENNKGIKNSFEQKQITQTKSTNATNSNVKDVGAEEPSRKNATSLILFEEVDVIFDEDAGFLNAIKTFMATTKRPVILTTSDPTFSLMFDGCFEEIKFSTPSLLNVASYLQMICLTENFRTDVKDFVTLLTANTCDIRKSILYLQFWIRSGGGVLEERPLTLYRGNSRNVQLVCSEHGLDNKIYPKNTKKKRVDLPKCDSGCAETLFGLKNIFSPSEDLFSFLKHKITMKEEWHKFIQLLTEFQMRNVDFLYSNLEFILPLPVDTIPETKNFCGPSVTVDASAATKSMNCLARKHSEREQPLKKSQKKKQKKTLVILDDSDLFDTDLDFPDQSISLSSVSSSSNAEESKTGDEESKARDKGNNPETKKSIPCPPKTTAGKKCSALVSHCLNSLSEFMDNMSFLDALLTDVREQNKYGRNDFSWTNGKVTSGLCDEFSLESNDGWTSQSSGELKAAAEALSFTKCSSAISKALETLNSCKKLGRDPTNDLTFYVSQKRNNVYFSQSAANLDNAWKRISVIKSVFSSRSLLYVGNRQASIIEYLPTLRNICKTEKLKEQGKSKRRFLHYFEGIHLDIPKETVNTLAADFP
Ubiquitin carboxyl-terminal hydrolase 1 (Homo sapiens), sequence (O94782 whole entry, looked up): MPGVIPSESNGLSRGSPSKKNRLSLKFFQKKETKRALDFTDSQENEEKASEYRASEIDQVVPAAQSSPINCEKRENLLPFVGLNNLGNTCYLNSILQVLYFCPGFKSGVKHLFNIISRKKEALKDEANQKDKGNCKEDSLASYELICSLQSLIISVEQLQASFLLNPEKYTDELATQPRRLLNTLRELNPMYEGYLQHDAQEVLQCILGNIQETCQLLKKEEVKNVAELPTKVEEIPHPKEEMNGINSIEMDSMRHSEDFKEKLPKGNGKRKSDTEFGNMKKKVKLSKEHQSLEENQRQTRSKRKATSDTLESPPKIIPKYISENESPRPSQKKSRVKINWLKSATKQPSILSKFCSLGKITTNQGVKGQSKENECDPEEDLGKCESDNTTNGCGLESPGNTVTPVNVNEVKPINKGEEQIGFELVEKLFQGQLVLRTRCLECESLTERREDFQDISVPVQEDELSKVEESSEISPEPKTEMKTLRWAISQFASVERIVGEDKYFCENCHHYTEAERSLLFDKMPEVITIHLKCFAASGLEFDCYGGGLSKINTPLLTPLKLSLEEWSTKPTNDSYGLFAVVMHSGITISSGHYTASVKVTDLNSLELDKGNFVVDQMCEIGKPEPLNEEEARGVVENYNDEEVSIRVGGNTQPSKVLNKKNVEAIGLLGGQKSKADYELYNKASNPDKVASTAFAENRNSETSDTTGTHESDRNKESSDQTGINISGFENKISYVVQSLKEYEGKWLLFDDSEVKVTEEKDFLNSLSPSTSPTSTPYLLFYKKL
phosphoglycerate mutase (Leishmania major), sequence (Q4Q090 1-553): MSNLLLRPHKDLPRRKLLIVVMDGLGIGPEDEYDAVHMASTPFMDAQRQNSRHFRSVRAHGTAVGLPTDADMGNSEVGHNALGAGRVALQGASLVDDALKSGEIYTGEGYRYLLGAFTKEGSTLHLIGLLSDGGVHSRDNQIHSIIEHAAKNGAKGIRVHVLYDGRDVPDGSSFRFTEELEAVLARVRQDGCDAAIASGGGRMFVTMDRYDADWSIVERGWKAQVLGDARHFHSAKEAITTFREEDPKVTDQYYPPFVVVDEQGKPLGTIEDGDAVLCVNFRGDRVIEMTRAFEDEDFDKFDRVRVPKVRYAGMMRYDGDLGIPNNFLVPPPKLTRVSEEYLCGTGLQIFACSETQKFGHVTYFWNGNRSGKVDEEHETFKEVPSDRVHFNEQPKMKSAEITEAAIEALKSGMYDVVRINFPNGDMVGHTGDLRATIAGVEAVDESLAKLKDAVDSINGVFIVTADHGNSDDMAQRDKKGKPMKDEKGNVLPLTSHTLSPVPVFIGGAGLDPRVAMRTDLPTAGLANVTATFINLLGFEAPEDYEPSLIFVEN
ATP-dependent 6-phosphofructokinase (Trypanosoma brucei brucei), sequence (O15648 whole entry, looked up): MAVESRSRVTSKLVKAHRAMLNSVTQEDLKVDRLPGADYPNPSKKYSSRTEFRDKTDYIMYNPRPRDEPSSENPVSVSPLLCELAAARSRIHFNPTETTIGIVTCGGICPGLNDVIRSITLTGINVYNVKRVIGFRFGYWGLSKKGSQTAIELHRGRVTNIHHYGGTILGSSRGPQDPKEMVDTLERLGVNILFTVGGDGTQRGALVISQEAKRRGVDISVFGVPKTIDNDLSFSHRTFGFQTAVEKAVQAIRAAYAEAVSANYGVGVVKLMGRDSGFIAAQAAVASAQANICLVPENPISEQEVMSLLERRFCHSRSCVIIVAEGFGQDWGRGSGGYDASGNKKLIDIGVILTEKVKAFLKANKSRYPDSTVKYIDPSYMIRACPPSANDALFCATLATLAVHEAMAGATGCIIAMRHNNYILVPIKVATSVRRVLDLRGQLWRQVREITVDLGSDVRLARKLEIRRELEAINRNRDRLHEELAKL
Peptidyl-prolyl cis-trans isomerase NIMA-interacting 1 (Homo sapiens), sequence (Q13526 whole entry, looked up): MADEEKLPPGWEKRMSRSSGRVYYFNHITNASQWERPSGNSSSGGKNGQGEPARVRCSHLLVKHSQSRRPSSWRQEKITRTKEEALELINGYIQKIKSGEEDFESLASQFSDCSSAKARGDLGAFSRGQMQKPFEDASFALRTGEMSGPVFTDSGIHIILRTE
Estrogen receptor (Homo sapiens), sequence (P03372 whole entry, looked up): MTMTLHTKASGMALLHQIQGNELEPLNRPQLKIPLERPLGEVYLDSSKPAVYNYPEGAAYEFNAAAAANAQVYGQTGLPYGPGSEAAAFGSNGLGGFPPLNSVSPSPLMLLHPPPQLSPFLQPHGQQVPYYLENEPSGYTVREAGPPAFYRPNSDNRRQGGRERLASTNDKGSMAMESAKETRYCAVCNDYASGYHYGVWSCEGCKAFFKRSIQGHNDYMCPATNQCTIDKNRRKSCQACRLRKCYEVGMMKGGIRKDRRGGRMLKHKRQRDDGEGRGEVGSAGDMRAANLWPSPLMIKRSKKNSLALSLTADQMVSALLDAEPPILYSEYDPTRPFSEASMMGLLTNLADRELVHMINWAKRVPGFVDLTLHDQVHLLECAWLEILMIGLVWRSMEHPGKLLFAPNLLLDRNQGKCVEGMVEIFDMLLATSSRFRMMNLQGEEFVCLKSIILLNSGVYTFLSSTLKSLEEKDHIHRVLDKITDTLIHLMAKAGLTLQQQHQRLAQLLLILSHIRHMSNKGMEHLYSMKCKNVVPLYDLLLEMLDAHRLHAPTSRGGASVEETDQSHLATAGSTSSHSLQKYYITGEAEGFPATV

As to `CCN(CC)C(=O)N1CCN(C)CC1`, the call in [1] was inactive. Besides, the Potency entry in [2] was “inactive”.
With `CCCCOc1ccc(C(=O)CCN2CCCCC2)cc1`, the compound was called inactive in assay [1]. Also, in [2], the Potency entry was “inactive”.
Take `C[C@@H]1C[C@H]2[C@@H]3CCC4=CC(=O)C=C[C@]4(C)[C@@]3(F)[C@@H](O)C[C@]2(C)[C@H]1C(=O)CO`: the result in assay [1] was inactive. In assay [2], the Potency result is “inactive”.
As for `OCc1ccccc1O`, the outcome in [1] was inactive. Also, the Potency result in assay [2] is “inactive”.
For the compound `CCOC(=O)OC(C)OC1=C(C(=O)Nc2ccccn2)N(C)S(=O)(=O)c2ccccc21` (stereo not drawn), in assay [1], the compound was classed as inactive. The Potency result in [2] is “inactive”.
For `O=C(CCCN1CCC(O)(c2ccc(Br)cc2)CC1)c1ccc(F)cc1`, the result in assay [1] was inactive. Further, the Potency entry in assay [2] is “inactive”.
Consider `Clc1ccc2c(c1)CCc1cccnc1C2=C1CCNCC1`, for which the result in [1] was inactive. Moreover, the Potency result in assay [2] is “inactive”.
`C[C@]12CCC(=O)C=C1CC[C@H]1[C@@H]3CC[C@](O)(C(=O)CO)[C@@]3(C)C[C@H](O)[C@@]12F`: the call in [1] was inactive. Moreover, in assay [2], the Potency entry was “inactive”.
Regarding `CC(O)(P(=O)(O)O)P(=O)(O)O`, the call in [1] was inactive. In assay [2], the Potency result is “inactive”.
As for `NC(CO)(CO)CO`, the result in assay [1] was inactive. The Potency result in [2] is “inactive”.
Regarding `O=C(O)CNC(=O)c1ccccc1`, the compound was classed as inactive in assay [1]. Also, in [2], the Potency result is “inactive”.
For the compound `CO/N=C1\CN(c2nc3c(cc2F)c(=O)c(C(=O)O)cn3C2CC2)CC1CN` (stereo not drawn), in assay [1], the call was inactive. Also, the Potency entry in assay [2] is “inactive”.
For `NCCc1ccn[nH]1`, the outcome in [1] was inactive. Moreover, the Potency entry in [2] was “inactive”.
Take `CCCC1O[C@@H]2C[C@H]3[C@@H]4CCC5=CC(=O)C=C[C@]5(C)[C@H]4[C@@H](O)C[C@]3(C)[C@]2(C(=O)CO)O1` (stereo partly drawn): the compound was called inactive in assay [3], in assay [5], in assay [6], in assay [7], in [8] and in assay [9]. Further, the Potency entry in assay [4], in [2] and in assay [10] was “inactive” each time. Further, in assay [5], the viability change is -3.74%.
As to `COC(=O)[C@H]1[C@H]2C[C@H]3c4[nH]c5ccccc5c4CCN3C[C@H]2CC[C@@H]1O`, the compound was classed as inactive in [3], in assay [5], in [6], in assay [12], in assay [13] and in assay [7]. For the same compound, the outcome in assay [8] and in assay [9] was inactive. The Potency entry in assay [4], in assay [2] and in [10] was “inactive” in each case. Also, in assay [11], the activation is 1.44% (inactive). In assay [5], the viability change is -3.55%.
As to `CN=C(NC#N)NCCSCc1csc(N=C(N)N)n1`, the result in assay [1] and in assay [14] was inactive. Besides, the Potency result in assay [2] was “inactive”.
In the case of `C1CCc2nnnn2CC1`, the outcome in [3], in assay [5], in assay [6], in assay [12], in [13] and in assay [7] was inactive. Further, the compound was classed as inactive in assay [8] and in assay [9]. For the same compound, the activation in assay [11] was -0.375% (inactive). In [5], the viability change is 4.51%. The Potency entry in assay [2] and in assay [10] was “inactive” each time.
As to `O=C(O)c1cc2cc(Cc3cccnc3)ccc2o1`, the compound was classed as inactive in assay [3], in assay [5], in assay [6], in assay [12], in assay [13] and in [7]. In addition, the compound was classed as inactive in [8] and in assay [9]. The Potency result in assay [4], in assay [2] and in assay [10] was “inactive” each time. Also, the activation in assay [11] was 1.38% (inactive). Moreover, the viability change in assay [5] is 0.85%.
`CCOC(=O)COc1ccc2c(C)c(CCN(CC)CC)c(=O)oc2c1Cl`: in assay [1], the call was inactive. In assay [2], the Potency result was “inactive”.
As to `CCC(NC(C)C)C(O)c1ccc(O)c(O)c1` (stereo not drawn), the result in [3], in assay [5], in assay [6], in [12], in assay [13] and in assay [7] was inactive. For the same compound, in assay [9], the result was inactive. Also, the Potency result in assay [4] and in [2] was “inactive” throughout. Besides, the activation in assay [11] is 0.625% (inactive). For the same compound, the viability change in assay [5] is -19.1%.
Consider `CCN1CCC[C@H]1CNC(=O)c1c(OC)ccc(Br)c1OC`, for which the compound was classed as inactive in [1] and in [14]. Moreover, the Potency result in assay [2] was “inactive”.
As to `CCN1CCCC1=O`, the compound was called inactive in assay [1]. Moreover, in [2], the Potency entry is “inactive”.
`CN(C)/N=N/c1nc[nH]c1C(N)=O`: the call in assay [1] and in assay [15] was inactive. The Potency entry in assay [2] and in assay [16] was “inactive” in each case. Also, the activation in assay [17] was -5.55% (inactive).
As for `CN(C)C(=S)SC(=S)N(C)C`, the compound was called inactive in [1]. In addition, the Potency result in assay [2] and in assay [16] was “inactive” throughout.
`O=c1ccc2ccccc2o1`: the outcome in [1] and in assay [15] was inactive. Further, the Potency entry in [2], in assay [18] and in assay [16] was “inactive” in each case.
In the case of `O=C1c2ccccc2C(=O)C1c1ccccc1`, the result in [1] was inactive. Moreover, the Potency result in assay [2] was “inactive”.
Take `N[C@H](CO)C(=O)O`: the outcome in assay [3], in assay [5], in [6], in assay [12], in assay [13] and in assay [7] was inactive. The compound was called inactive in [8] and in assay [9]. The Potency entry in assay [4], in [2] and in assay [10] was “inactive” throughout. The activation in assay [11] was 0.688% (inactive). Moreover, in [5], the viability change turned out to be 0.276%.
